Source: PubChem BioAssay AID602250 (The Scripps Research Institute Molecular Screening Center, 2012)
Out of some 360,000 compounds screened, about 2,200 (0.61%) were called active. The sample holds actives, similar compounds and a random draw of the others, so the mix is not that of the screen. Values without a mark were called inactive.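 Rule for the calls: active = inhibition above a per-plate cutoff, the plate's mean sample inhibition plus 3 SD (cut at about 24% in these data); inactive = the rest.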

Test: calcium signal blockers in parental CHO-K1 cells – cell-based, Fluo-8 calcium fluorescence, full deck, 1536-well, counter-screen for M1 antagonist project, primary screen (AID 602250);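 note: 0% = DMSO plus EC80 ATP and 100% = DMSO alone without ATP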
Conditions: ATP-induced calcium, Fluo-8 fluorescence, at 3 µM, active compounds read high
`Cc1ccccc1N(C(=O)Cc1cccs1)C(C(=O)NC1CCCCC1)c1cn(C)nc1C` (centres undefined) gave an inhibition of -4.07%.
`CCCCC(=O)NCc1ccc(F)cc1` showed an inhibition of -1.22%.
With `O=C(Nc1cccc(Cl)c1)Nc1ccccc1NS(=O)(=O)c1cccs1` the inhibition was 36.7% (active).
`O=C(Nc1ccccc1C(=O)NCC1CCCO1)c1ccccc1F` (centres undefined) gave an inhibition of -7.11%.
Compound `CN(CC(=O)Nc1cccc(F)c1)C(=O)C1=COCCO1` has an inhibition of 9.82%.
Work on `Nc1ccc2nn(-c3ccc(Cl)cc3)nc2c1` yielded an inhibition of -10.4%.
For `O=C(c1ccc(S(=O)(=O)NCc2ccco2)cc1)N1CCN(c2ccccc2)CC1`, the inhibition was -11.5%.
For `O=C(COc1ncnc2c(Cl)cc(Cl)cc12)N1CCN(S(=O)(=O)c2ccccc2)CC1`, the inhibition was -14%.
Work on `CCc1nnc(NC(=O)CSCc2cc(=O)n3cc(C)sc3n2)s1` yielded an inhibition of -12.4%.
Work on `O=C(c1ccc(F)cc1)N1CCC(n2nnc3ccccc32)CC1` yielded an inhibition of 5.53%.
`CCC(C)NC(=O)Cn1nc(C(F)(F)F)c2c1CCC2` (centres undefined) showed an inhibition of -24.7%.
Work on `CCCCN(C(=O)c1ccc(OC(F)(F)F)cc1)c1c(N)n(CCC)c(=O)[nH]c1=O` yielded an inhibition of -6.23%.
Work on `CN(C)c1ccc(CSc2ccccc2)cc1` yielded an inhibition of -21.6%.
For `O=C(NN1C(=O)C2CCCCC2C1=O)c1ccco1` (centres undefined), the inhibition was -4.97%.
In the case of `COc1ccccc1C(=O)Nc1cccc(C(=O)N2CCOCC2)c1`, the inhibition is reported as -9.07%.
Work on `CCCCNC(=O)CSc1nc2ccc(NC(=O)CSc3nnc(N)s3)cc2s1` yielded an inhibition of -6.75%.
In the case of `O=Cc1c(NCCc2cccc(F)c2)c2ccccc2[nH]c1=O`, the inhibition is reported as -10.6%.
Work on `COc1cc(CNc2ncn[nH]2)ccc1OCc1ccccc1C` yielded an inhibition of -1.69%.
For `O=C(Nc1cccc(Cl)c1)OCc1ccccn1`, the inhibition was 25.6% (active).
Compound `CCOC(=O)C1(CCOC)CCN(Cc2cc3ccccc3s2)CC1` has an inhibition of -9.7%.
With `N#CC1(Nc2ccc(-c3ccc(Cl)cc3)cc2)CCCC1` the inhibition was -8.66%.
`CC(=O)N1CCc2c(sc(NC(=O)CCS(=O)(=O)c3ccccc3)c2C#N)C1` gave an inhibition of 0.29%.
Work on `CCc1ccccc1N(CC(=O)NCC1CCCO1)C(=O)CCC(=O)Nc1nccs1` (centres undefined) yielded an inhibition of -0.55%.
`COc1ccc2c(c1)C=CC1(O2)N(CCO)c2ccccc2C1(C)C` (centres undefined) gave an inhibition of -4.71%.
With `O=C(Nc1ccc(Cl)cc1)c1csc([C@H]2C[C@H](O)[C@@H](CO)O2)n1` the inhibition was 20.1%.
Work on `Cc1c(Cl)cccc1NC(=O)NCc1ccc(C)n1C` yielded an inhibition of 3.33%.
Work on `O=C(Nc1ccc(Cl)c(Cl)c1)c1ccccc1NC(=O)C1CC=CCC1C(=O)O` (centres undefined) yielded an inhibition of 3.94%.
`Cc1nn(-c2ccc(F)cc2)c(Cl)c1/C=C(/CCC(=O)O)c1nc2ccccc2s1` showed an inhibition of -3.61%.
For `COc1cc(C(c2c(NC(=O)c3ccco3)sc(C)c2C)N2CCOCC2)cc(OC)c1OC` (centres undefined), the inhibition was 5.36%.
`Fc1ccccc1CNC(=S)Nc1ccc(Cl)cc1` showed an inhibition of 7.2%.
For `O=C(O)c1ccccc1-c1ccccc1C(=O)Nc1nccs1`, the inhibition was -12.8%.
Compound `CC(C)(C)n1nnnc1C(c1ccc2ncccc2c1)N1CCSCC1` (centres undefined) has an inhibition of -9.5%.
`COc1ccc(-c2nn(C)c(=O)c3ccccc23)cc1CNC(=O)C1CCCCC1` showed an inhibition of 3.7%.
`CCC(C)(C)NC(=O)C(c1ccc(O)cc1)N(C(=O)Cn1nnc2ccccc21)c1ccc(NC(C)=O)cc1` (centres undefined) gave an inhibition of -17.9%.
In the case of `C=CCNC(=O)/C=C/c1ccc(C(C)C)cc1`, the inhibition is reported as -7.72%.
Compound `COC(=O)c1ccc(-c2c(-c3ccccc3)ncc3cc(OC)c(OC)cc23)cc1` has an inhibition of 8.1%.
Work on `O=[N+]([O-])c1ccc2c(c1)C(O)n1nc(-c3ccccc3)nc1S2` (centres undefined) yielded an inhibition of -21.9%.
Work on `CC(C)Oc1ccc(CC(=O)NNC(=S)Nc2ccc(Br)cc2)cc1` yielded an inhibition of -8.93%.
Work on `CCC(=O)N1Cc2cc(C(=O)NCc3cccc(F)c3)nc(-c3cccc(C4=CCCC4)c3)c2[C@H]1CCO` yielded an inhibition of -1.18%.
Compound `CCOC(=O)c1cnc(SCC(=O)Nc2cccc(OC)c2)nc1N` has an inhibition of 11.2%.
Work on `O=C(Nc1ccc(-c2ccc3nncn3n2)cc1)C1CCCCC1` yielded an inhibition of -5.78%.
Compound `COc1ccc(C(=O)NC2CCCc3c2cnn3-c2cccc(C)c2C)c(OC)n1` (centres undefined) has an inhibition of 19.6%.
Work on `CCOc1ccc2[nH]c(=O)c(CN(CCCO)C(C)=O)cc2c1` yielded an inhibition of 7.13%.
In the case of `Cc1ccc(S(=O)(=O)c2c[nH]c3ccc(Cl)cc3c2=O)cc1`, the inhibition is reported as 0.53%.
For `CC(NC(=O)CNC(=O)Cc1cccc2ccccc12)c1ccc(S(N)(=O)=O)cc1` (centres undefined), the inhibition was 4.92%.
With `Cc1ccsc1C(=O)NCCc1ccco1` the inhibition was -8.62%.
In the case of `NS(=O)(=O)c1ccc(NC(=O)COC(=O)c2c3c(nc4ccccc24)/C(=C\c2ccc4c(c2)OCO4)CCC3)cc1`, the inhibition is reported as 26.9% (active).
With `COc1cc(Nc2nc3ccc(Cl)cc3n3cnnc23)cc(OC)c1OC` the inhibition was 28.9% (active).
With `CN(Cc1nc(-c2cnccn2)no1)Cc1n[nH]c2c1CCCCC2` the inhibition was -7.73%.
`CCCS(=O)(=O)NC(=O)C1(C)CCCN(C(=O)c2cccs2)C1` (centres undefined) gave an inhibition of -9.34%.
In the case of `CC[C@]12c3[nH]c4ccc(OC)cc4c3CCN1C(=O)C(CC(=O)NCCN1CCOCC1)C[C@@H]2C(=O)N1CCN(C(=O)C2CC2)CC1` (some centres undefined), the inhibition is reported as -4.64%.
With `C=CCSc1nsc(NC(=O)Nc2cccc(C(C)=O)c2)n1` the inhibition was 24.7% (active).
`O=C(Nc1ccc([N+](=O)[O-])cc1)OCCc1ccccn1` gave an inhibition of -2.63%.
For `Cc1c(NC(=O)Nc2ccccc2Cl)sc(=S)n1C`, the inhibition was 24.7% (active).
In the case of `O=C(Nc1ccncc1)c1cc2ccccc2o1`, the inhibition is reported as 23.7% (active).
For `Cc1ccccc1Cn1nc(C)c(NC(=O)C(F)(F)F)c1C`, the inhibition was -5.32%.
For `O=C(Nc1ccc2c(c1)OCCO2)C1c2ccccc2OCC(=O)N1Cc1ccccn1` (centres undefined), the inhibition was -12.5%.
`Cc1ccc(CNC(=O)CCNS(=O)(=O)c2cccc3nonc23)cc1` gave an inhibition of -10.2%.
With `O=C(c1ccc(N2CCCC2=O)cc1)N1CCN(c2ccc(C(F)(F)F)cc2[N+](=O)[O-])CC1` the inhibition was 44% (active).
With `O=C(Cc1ccc(S(=O)(=O)N2CCOCC2)s1)N1CCN(c2ccc(C(F)(F)F)cc2[N+](=O)[O-])CC1` the inhibition was 5.21%.
`CCOC(=O)C1C(=O)C=C(c2ccc(OC)cc2)CC1c1ccco1` (centres undefined) gave an inhibition of -9.22%.
With `O=C(O)CCCCc1nc2ccccc2s1` the inhibition was 33.5% (active).
`c1ccc(CCN2CN=C(Nc3nc4ccccc4o3)NC2)cc1` showed an inhibition of -10.1%.
For `CCc1ccccc1NC(=O)CN1CCN(C(=O)c2cc(C3CC3)nn2-c2ccccc2)CC1`, the inhibition was -11.2%.
In the case of `CCOC(=O)C(Cc1ccc(N)cc1)N1C(=O)c2ccccc2C1=O` (centres undefined), the inhibition is reported as 25.2% (active).
For `CC1=CC2=NC(=O)CC(C)(C(=O)N(CC(=O)NC(C)(C)C)Cc3ccccc3)N2C=C1` (centres undefined), the inhibition was -17.9%.
In the case of `O=C(c1ccc(S(=O)(=O)N2CCOCC2)cc1)N1CCN(c2ccccc2)CC1`, the inhibition is reported as 24.7% (active).
Compound `COc1ccc(CCNc2ncnc3nc[nH]c23)cc1OC` has an inhibition of 10.8%.
With `O=c1[nH]c(=O)n(Cc2ccco2)c2c1C(C(F)(F)F)(C(F)(F)F)N=C(c1ccco1)N2` the inhibition was 30.1% (active).
In the case of `O=C(Nn1cc(C(=O)N2CCN(c3ccccc3F)CC2)c2ccccc2c1=O)c1cnccn1`, the inhibition is reported as -2.09%.
With `COCCNC(=O)/C(C#N)=C/c1cccc(OCc2ccccc2)c1` the inhibition was -9.6%.
`CCC(NC(=O)C1CCCC1)c1ccc(C)cc1` (centres undefined) gave an inhibition of -8.16%.
In the case of `CC(=O)N1CCCc2cc(S(=O)(=O)N3CCCC(C(=O)N4CCN(c5cccc(Cl)c5)CC4)C3)ccc21` (centres undefined), the inhibition is reported as 30.4% (active).
`COc1ccc(CN(C)C(=O)c2cc(-c3ccc(C)cc3C)nc3ccccc23)c(OC)c1OC` gave an inhibition of 5.32%.
Compound `CCSC1=C(C#N)C(=O)n2c1cc1c2CCCC1` has an inhibition of -1.55%.
`COc1cc(C(=O)NCc2ccc3c(c2)cc(C)n3C)cc(OC)c1OC` gave an inhibition of 19.1%.
With `O=C(Nc1ccc2ccccc2c1)Nc1ccc2snnc2c1` the inhibition was 32.6% (active).
In the case of `COc1ccc(C(=O)N2CCCC(C(=O)c3ccccc3OC)C2)cc1OC` (centres undefined), the inhibition is reported as 36.9% (active).
For `NS(=O)(=O)c1ccc(NC(=O)COC(=O)C2(c3ccc(F)cc3)CCCC2)cc1`, the inhibition was 31.1% (active).
`COc1ccc(C(=O)C2CCCN(C(=O)c3cc(C)on3)C2)cc1F` (centres undefined) showed an inhibition of -2.55%.
Compound `CC(OC(=O)CCC(=O)c1ccccc1)C(=O)Nc1ccc(F)cc1` (centres undefined) has an inhibition of 1.59%.
With `Nc1c(C(=O)c2cccs2)sc2nsc(SCCN3CCCCC3)c12` the inhibition was 47% (active).
`COCCn1c(Cc2cccn2C)nnc1SCC(=O)Nc1nccs1` gave an inhibition of -7.19%.
Compound `CCS(=O)(=O)c1ccc(C(=O)NC)c(Cl)c1Cl` has an inhibition of -11.1%.
In the case of `Cc1cc(=O)n2nc(N3CCCC(C(=O)N4CCN(C)CC4)C3)sc2n1` (centres undefined), the inhibition is reported as 26.5% (active).
For `CC(=O)NCCc1ccc(S(=O)(=O)Nc2ccc(C)c(S(=O)(=O)N3CCOCC3)c2)cc1`, the inhibition was 11%.
Work on `Cc1cccc(OCC(O)Cn2c(=N)n(CCN3CCOCC3)c3ccccc32)c1` (centres undefined) yielded an inhibition of -12.8%.
For `COc1ccc(Nc2oc(-c3ccccc3Cl)nc2C#N)cc1`, the inhibition was -14.3%.
For `CN(Cc1ccc(F)cc1)C(=O)COc1ccc2ccccc2c1`, the inhibition was -15.2%.
